Laboratory results taken from paper PMC8384837, “Expanding the binding specificity for RNA recognition by a PUF domain”.
Positions count from the first letter of the chain named.

Tests used:
Experiment in all cases: yeast three-hybrid, YBZ-1, SC-Leu-His + 0.5 mM 3-AT, 4 days
Conditions in all cases: tags: N-Gal4 AD-HA kept; label: inside an RPR1-promoter hybrid RNA with tandem MS2 sites; ssRNA
PUM1 PUF domain R8-RFD = PUM1 PUF domain R8-RFD (Homo sapiens, UniProt Q14671 828-1176, N1122R;Y1123F;Q1126D)
Procedure, shortened: (§1)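 Sequencing with Illumina followed PCR amplification of the repeat regions from transformants grown four days on SC-Leu (input) or SC-Leu-His + 0.5 mM 3-AT (selection). The transformants were strain YBZ-1 with a LexA–MS2 coat fusion and a HIS3 reporter, carrying Pumilio-1 PUF domain libraries and matching RNA elements. The interaction score is the log change in variant frequency from input to selection, computed in log2 with a pseudocount of 1 for absent variants.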

PUM1 PUF domain R8-KHR = PUM1 PUF domain R8-KHR (Homo sapiens, UniProt Q14671 828-1176, N1122K;Y1123H;Q1126R)
Procedure, shortened: as §1

PUM1 PUF domain R2-RRA = PUM1 PUF domain R2-RRA (Homo sapiens, UniProt Q14671 828-1176, N899R;Y900R;Q903A)
Procedure, shortened: as §1

PUM1 PUF domain R6-LFA = target: T1, PUM1 PUF domain R6-LFA (Homo sapiens, UniProt Q14671 828-1176, N1043L;Y1044F;Q1047A)
T1 sequence: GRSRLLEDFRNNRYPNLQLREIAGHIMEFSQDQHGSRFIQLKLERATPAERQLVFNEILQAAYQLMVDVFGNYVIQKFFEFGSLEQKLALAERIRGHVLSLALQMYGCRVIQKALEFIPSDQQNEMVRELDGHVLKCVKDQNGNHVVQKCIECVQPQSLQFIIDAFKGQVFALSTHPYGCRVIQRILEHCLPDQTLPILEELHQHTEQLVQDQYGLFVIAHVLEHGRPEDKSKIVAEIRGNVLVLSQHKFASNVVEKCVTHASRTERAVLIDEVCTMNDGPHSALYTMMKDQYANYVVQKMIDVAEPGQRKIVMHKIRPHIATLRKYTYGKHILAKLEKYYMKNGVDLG
Procedure, shortened: as §1

PUM1 PUF domain R6-GFR = target: T2, PUM1 PUF domain R6-GFR (Homo sapiens, UniProt Q14671 828-1176, N1043G;Y1044F;Q1047R)
T2 sequence: T1 sequence with L216G, A220R
Procedure, shortened: as §1

PUM1 PUF domain R1-KTQ = PUM1 PUF domain R1-KTQ (Homo sapiens, UniProt Q14671 828-1176, S863K;R864T)
Procedure, shortened: as §1

PUM1 PUF domain R3-LFE = PUM1 PUF domain R3-LFE (Homo sapiens, UniProt Q14671 828-1176, C935L;R936F;Q939E)
Procedure, shortened: as §1

PUM1 PUF domain R3-RQS = PUM1 PUF domain R3-RQS (Homo sapiens, UniProt Q14671 828-1176, C935R;R936Q;Q939S)
Procedure, shortened: as §1

PUM1 PUF domain R4-DWT = PUM1 PUF domain R4-DWT (Homo sapiens, UniProt Q14671 828-1176, N971D;H972W;Q975T)
Procedure, shortened: as §1

PUM1 PUF domain R3-API = PUM1 PUF domain R3-API (Homo sapiens, UniProt Q14671 828-1176, C935A;R936P;Q939I)
Procedure, shortened: as §1

PUM1 PUF domain R3-SNF = PUM1 PUF domain R3-SNF (Homo sapiens, UniProt Q14671 828-1176, C935S;R936N;Q939F)
Procedure, shortened: as §1

PUM1 PUF domain R6-VWC = target: T3, PUM1 PUF domain R6-VWC (Homo sapiens, UniProt Q14671 828-1176, N1043V;Y1044W;Q1047C)
T3 sequence: T1 sequence with L216V, F217W, A220C
Procedure, shortened: as §1

PUM1 PUF domain R5-LHC = PUM1 PUF domain R5-LHC (Homo sapiens, UniProt Q14671 828-1176, C1007L;R1008H;Q1011C)
Procedure, shortened: as §1

PUM1 PUF domain R5-LNS = PUM1 PUF domain R5-LNS (Homo sapiens, UniProt Q14671 828-1176, C1007L;R1008N;Q1011S)
Procedure, shortened: as §1

PUM1 PUF domain R1-KAN = PUM1 PUF domain R1-KAN (Homo sapiens, UniProt Q14671 828-1176, S863K;R864A;Q867N)
Procedure, shortened: as §1

PUM1 PUF domain R7-TRR = PUM1 PUF domain R7-TRR (Homo sapiens, UniProt Q14671 828-1176, S1079T;N1080R;E1083R)
Procedure, shortened: as §1

PUM1 PUF domain R1-QLR = PUM1 PUF domain R1-QLR (Homo sapiens, UniProt Q14671 828-1176, S863Q;R864L;Q867R)
Procedure, shortened: as §1

PUM1 PUF domain R4-PWQ = PUM1 PUF domain R4-PWQ (Homo sapiens, UniProt Q14671 828-1176, N971P;H972W)
Procedure, shortened: as §1

PUM1 PUF domain R4-FNG = PUM1 PUF domain R4-FNG (Homo sapiens, UniProt Q14671 828-1176, N971F;H972N;Q975G)
Procedure, shortened: as §1

PUM1 PUF domain R4-RHI = PUM1 PUF domain R4-RHI (Homo sapiens, UniProt Q14671 828-1176, N971R;Q975I)
Procedure, shortened: as §1

## GGCUAGAACUAGUGGAUCCCCCGGCGCCCGGCGGCUCGAGCCCGGGUAAGCGUAAAUAGUCUGCAUGCCGCCGGGCGCCAUGCCUGCAGGUCGACUCUAGAAAACAUG
PUM1 PUF domain R8-RFD
  binding signal: 4.38 log2 enrichment (interaction score)
PUM1 PUF domain R8-KHR
  binding signal: 6.43 log2 enrichment (interaction score)

## GGCUAGAACUAGUGGAUCCCCCGGCGCCCGGCGGCUCGAGCCCGGGUAAGUGUAAAGAGUCUGCAUGCCGCCGGGCGCCAUGCCUGCAGGUCGACUCUAGAAAACAUG
PUM1 PUF domain R2-RRA
  binding signal: 2.69 log2 enrichment (interaction score)

## GGCUAGAACUAGUGGAUCCCCCGGCGCCCGGCGGCUCGAGCCCGGGUAAGUGAAAAUAGUCUGCAUGCCGCCGGGCGCCAUGCCUGCAGGUCGACUCUAGAAAACAUG
PUM1 PUF domain R6-LFA
  binding signal: 6.15 log2 enrichment (interaction score)

## GGCUAGAACUAGUGGAUCCCCCGGCGCCCGGCGGCUCGAGCCCGGGUAAGUGCAAAUAGUCUGCAUGCCGCCGGGCGCCAUGCCUGCAGGUCGACUCUAGAAAACAUG
PUM1 PUF domain R6-GFR
  binding signal: 6.98 log2 enrichment (interaction score)

## GGCUAGAACUAGUGGAUCCCCCGGCGCCCGGCGGCUCGAGCCCGGGUAAGUGUAAAUUGUCUGCAUGCCGCCGGGCGCCAUGCCUGCAGGUCGACUCUAGAAAACAUG
PUM1 PUF domain R1-KTQ
  binding signal: 5.82 log2 enrichment (interaction score)

## GGCUAGAACUAGUGGAUCCCCCGGCGCCCGGCGGCUCGAGCCCGGGUAAGUGUAAUUAGUCUGCAUGCCGCCGGGCGCCAUGCCUGCAGGUCGACUCUAGAAAACAUG
PUM1 PUF domain R3-LFE
  binding signal: 1.57 log2 enrichment (interaction score)
PUM1 PUF domain R3-RQS
  binding signal: 4.09 log2 enrichment (interaction score)

## GGCUAGAACUAGUGGAUCCCCCGGCGCCCGGCGGCUCGAGCCCGGGUAAGUGUAAAUAGUCUGCAUGCCGCCGGGCGCCAUGCCUGCAGGUCGACUCUAGAAAACAUG
PUM1 PUF domain R4-DWT
  binding signal: 6.18 log2 enrichment (interaction score)
PUM1 PUF domain R3-LFE
  binding signal: 3.02 log2 enrichment (interaction score)
PUM1 PUF domain R3-API
  binding signal: 3.13 log2 enrichment (interaction score)
PUM1 PUF domain R3-SNF
  binding signal: 2.65 log2 enrichment (interaction score)
PUM1 PUF domain R6-VWC
  binding signal: 3.32 log2 enrichment (interaction score)
PUM1 PUF domain R5-LHC
  binding signal: 2.44 log2 enrichment (interaction score)
PUM1 PUF domain R6-GFR
  binding signal: 4.38 log2 enrichment (interaction score)
PUM1 PUF domain R8-KHR
  binding signal: 2.92 log2 enrichment (interaction score)

## GGCUAGAACUAGUGGAUCCCCCGGCGCCCGGCGGCUCGAGCCCGGGUAAGUGUUAAUAGUCUGCAUGCCGCCGGGCGCCAUGCCUGCAGGUCGACUCUAGAAAACAUG
PUM1 PUF domain R5-LNS
  binding signal: 4.81 log2 enrichment (interaction score)

## GGCUAGAACUAGUGGAUCCCCCGGCGCCCGGCGGCUCGAGCCCGGGUAAGUGUAAAUGGUCUGCAUGCCGCCGGGCGCCAUGCCUGCAGGUCGACUCUAGAAAACAUG
PUM1 PUF domain R1-KAN
  binding signal: 2.46 log2 enrichment (interaction score)

## GGCUAGAACUAGUGGAUCCCCCGGCGCCCGGCGGCUCGAGCCCGGGUAAGUCUAAAUAGUCUGCAUGCCGCCGGGCGCCAUGCCUGCAGGUCGACUCUAGAAAACAUG
PUM1 PUF domain R7-TRR
  binding signal: 3.35 log2 enrichment (interaction score)

## GGCUAGAACUAGUGGAUCCCCCGGCGCCCGGCGGCUCGAGCCCGGGUAAGUGUAAAUCGUCUGCAUGCCGCCGGGCGCCAUGCCUGCAGGUCGACUCUAGAAAACAUG
PUM1 PUF domain R1-QLR
  binding signal: 4.6 log2 enrichment (interaction score)

## GGCUAGAACUAGUGGAUCCCCCGGCGCCCGGCGGCUCGAGCCCGGGUAAGUGUAUAUAGUCUGCAUGCCGCCGGGCGCCAUGCCUGCAGGUCGACUCUAGAAAACAUG
PUM1 PUF domain R4-PWQ
  binding signal: 5.05 log2 enrichment (interaction score)
PUM1 PUF domain R4-FNG
  binding signal: 4.34 log2 enrichment (interaction score)
PUM1 PUF domain R4-RHI
  binding signal: 3.1 log2 enrichment (interaction score)
